Assay results from ChEMBL document CHEMBL4513160, “CO-ADD screening of MMV (CH) - Small Polar Library”.
In all, about 18,000 compounds went through this assay and fewer than 10 showed an effect of 50% or more. A selection follows.

System: Pseudomonas aeruginosa
Test: Antibacterial activity against Pseudomonas aeruginosa PAO397 [PAO1 d(mexAB-oprM) d(mexCD-oprJ) d(mexEF-oprN) d(mexJKL) d(mexXY) d(opmH)] (CO-ADD:GN_211); MIC in CAMBH media using NBS plates, by OD(600)
Type: functional
Conditions: Concentration 300 ug.mL-1, ASSAY_TEST Inhibition of Bacterial Growth, detection method Absorption (OD600), MEDIA CAMHB, plate type 384well, CORNING #3640, time 18 hr

Compared with `OC(CNc1ncc(Cl)cc1F)CN1CCOCC1` (centres undefined), `CNc1ccc(N2CCOCC2)nc1` is lower in Inhibition: 11.06% for the first, -26.42% for the second.

Compared with `CC(C)C(=O)Nc1ccc(N2CCOCC2)nc1`, `O=C(CN1CCCC1c1ccco1)N1CCOCC1` (centres undefined) is higher in Inhibition: 4.38% for the first, 18.12% for the second.

First: COC(=O)CCCC(=O)N1CCC2(CCCC2)C1
Second: CCOCC(=O)N1C[C@H](CO)C[C@H](CN2CCCC2)C1
The Inhibition of the first is higher: 14.7% for the first, -0.69% for the second.

Compared with `COCCNS(=O)(=O)C1CCCCC1`, `Cc1ccnc(NCCS(=O)(=O)NCC2CCC2)c1` is lower in Inhibition: -6.37% for the first, -18.59% for the second.

Going from `CC(C)c1cccc(S(=O)(=O)N2CCCC2CN)c1` (centres undefined) to `NS(=O)(=O)CC1CCCN1CCSc1ccccc1` (centres undefined), the Inhibition rises from -46.42% to -5.99%.

First: CC(C)c1ccn(CC(=O)NC2CC2)n1
Second: N[C@@H]1CC[C@@H]1NC(=O)CCn1cc(Cl)cn1
The Inhibition of the first is higher: 1.75% for the first, -25.34% for the second.

First: CCc1nnc(NCCS(=O)(=O)N(C)C)o1
Second: CCc1nnc(NC2CCOC3(CCOCC3)C2)o1 (centres undefined)
The Inhibition of the first is lower: -4.82% for the first, 8.44% for the second.

Compared with `CC(C)n1cc(C(=O)NCCN(C)S(C)(=O)=O)cn1`, `CCN(C)CCNC(=O)c1cc(C2CC2)[nH]n1` is lower in Inhibition: 17.41% for the first, -3.76% for the second.

Compared with `CC(=O)NCc1cn2c(C)cccc2n1`, `CC(=O)NC(C(=O)Nc1cccc(C)n1)C(C)C` (centres undefined) is lower in Inhibition: -5.3% for the first, -8.54% for the second.

First: CNC(=O)c1nc(-c2ccc(C(F)(F)F)cc2)no1
Second: CS(=O)(=O)CC1(CNc2cccc(C(F)(F)F)n2)CC1
The Inhibition of the first is higher: 32.14% for the first, -21.2% for the second.

Going from `CN(c1ccccc1C(N)=O)S(=O)(=O)c1cccs1` to `CN(c1ccc(O)cc1)S(=O)(=O)c1ccco1`, the Inhibition rises from -71.82% to -8.79%.

Going from `CN(C(=O)COCC1CC1)c1nc2ccccc2n1C` to `CCOCC(=O)N(C)Cc1cccc2cnccc12`, the Inhibition falls from 4.52% to -38.69%.

Going from `CCN1CCN(CC(=O)Nc2ccc(C)cc2C)CC1` to `CCC(=O)N1CCCN(c2ccncc2Cl)CC1`, the Inhibition rises from -4.07% to -2.88%.

Compared with `CN(C)[C@@H]1CN(C(=O)c2ncccn2)C[C@H]1CO`, `CS(=O)(=O)N1CCCC(C(=O)Nc2cccnc2O)C1` (centres undefined) is higher in Inhibition: 3.69% for the first, 14.72% for the second.

Going from `NC(=O)CCC1CCNCC1` to `Cn1nc(C(F)(F)F)c(Cl)c1C(=O)N[C@@H]1CCNC1`, the Inhibition rises from -8.79% to 31.11%.

First: CCC(C)NC(=O)N1CCCN(C2CC2)CC1 (centres undefined)
Second: O=C1CN(Cc2ncc[nH]2)CCN1C1CCCC1
The Inhibition of the first is higher: 16.96% for the first, 2.49% for the second.

Going from `Fc1ccccc1CN1CCn2ccnc2C1` to `Nc1ncccc1CN1CCc2ccccc2CC1`, the Inhibition rises from -12.72% to 7.61%.

First: NC1CCCN(c2noc(-c3ccccc3)n2)CC1 (centres undefined)
Second: CC(=O)N1CCCn2nc(-c3cccnc3)cc2C1
The Inhibition of the first is lower: 0.95% for the first, 11.49% for the second.

First: COCCNC(=O)NCCc1ccc(C)c(OC)c1
Second: COc1ccc(CNC(=O)C2=COCCO2)cc1OC
The Inhibition of the first is higher: 7.38% for the first, 2.02% for the second.

Compared with `Cc1ccc(NC(=O)NC2(CCO)CCOCC2)s1`, `OCc1ccncc1NCC1CCOCC1` is higher in Inhibition: -4.26% for the first, 8.94% for the second.

First: CCc1ccccc1CN
Second: N#CCSCC(=O)NCc1ccccc1F
The Inhibition of the first is higher: 3.32% for the first, -29.21% for the second.

Going from `CC(CO)Sc1ccc(S(=O)(=O)C(F)F)cc1` (centres undefined) to `CC(=O)NC(CC(=O)N1CCCC1)c1ccc(Cl)cc1` (centres undefined), the Inhibition falls from 16.44% to -24.39%.

Compared with `OCCCNc1cccc(Cl)c1-n1cccn1`, `O=C(CCc1ccccn1)NCCn1cccc1` is higher in Inhibition: -33.42% for the first, 9.1% for the second.

Going from `CN(Cc1ccccc1)C(=O)NC1CCCCNC1=O` (centres undefined) to `CN1Cc2cccn2CC1CNC(=O)NC1CCCC1` (centres undefined), the Inhibition falls from -2.06% to -13.25%.

Going from `Cc1cc(N(C)C)nc(N2CCCC2C(=O)N(C)C)n1` (centres undefined) to `COc1ccc(C)c(NC(=O)N(C)CCN(C)C)c1`, the Inhibition falls from -8.5% to -15.47%.

First: Cc1cc(NC(=O)CCn2ccnc2)no1
Second: Cc1cc(NC(=O)Nc2ccccn2)n(C)n1
The Inhibition of the first is lower: 1.69% for the first, 4.35% for the second.

Going from `COc1c(CNC(=O)c2cccs2)c(C)nn1C` to `COCCN(C)C(=O)Nc1cccc(C)n1`, the Inhibition rises from -17.79% to -9.37%.

First: COc1cc(F)c(C(=O)N[C@@H]2CCNC[C@H]2O)c(F)c1
Second: COc1ccc2c(c1)[C@@H](O)CCC2
The Inhibition of the first is higher: 19.43% for the first, -31.22% for the second.

First: Cn1c(N)nc2cc(F)ccc21
Second: COc1ccc(-c2cncc(N)c2)cc1CO
The Inhibition of the first is lower: -7.38% for the first, -5.49% for the second.

First: CCn1ccc(C(=O)NCc2ccco2)n1
Second: O=C1CCC(=O)N1CCSc1ccc2ccccc2n1
The Inhibition of the first is higher: 2.87% for the first, -6.71% for the second.

First: COc1ccc(Br)c(S(=O)(=O)N(C)C)c1
Second: NCC(=O)Nc1ccc2c(c1)CCC2
The Inhibition of the first is higher: -20.8% for the first, -42.19% for the second.

First: N#Cc1ccc(OC2CCNC2)nc1 (centres undefined)
Second: NCc1nc2c(s1)CCCC2
The Inhibition of the first is higher: 1.63% for the first, -13.62% for the second.
